Calls of active or inactive are those of the source. Unless noted, the rule behind the calls is not given here.
How the values were obtained:
[1] = resazurin metabolic signal in HepG2 cells – cell-based, resazurin fluorescence, 24 h, PK04 Diversity Set, profiling panel (AID 1172); conditions: HepG2 viability, higher = more signal; note: test concentration not given here
[2] = budding yeast growth changes without added modifier – OD600, strain BY4716, 24 h, basal condition, primary screen (AID 1173); conditions: S. cerevisiae BY4716 growth, OD600, 24 h; higher = more signal, called active from +8 up or from −8 down
[3] = viability profiling in MM1S myeloma cells – cell-based, resazurin fluorescence, basal, 24 h, PK04 Diversity Set, profiling panel (AID 1174); conditions: higher = more signal, called active from +8 up or from −8 down;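 note: MM1S multiple myeloma cell line; test concentration not given here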
[4] = biological target: Dihydroorotate dehydrogenase (quinone), mitochondrial (Plasmodium falciparum (isolate 3D7)) (UniProt Q08210); experiment: inhibition of P. falciparum DHODH – biochemical, C-terminal His tag, absorbance 600 nm, primary screen (AID 1175); conditions: PfDHODH enzyme, DCIP absorbance 600 nm; higher = more signal, called active from +8 up or from −8 down;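 note: recombinant parasite enzyme with a five histidine tag at its C terminus; test concentration not given here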
Sequence of Dihydroorotate dehydrogenase (quinone), mitochondrial (Plasmodium falciparum (isolate 3D7)) (Q08210 whole entry, looked up): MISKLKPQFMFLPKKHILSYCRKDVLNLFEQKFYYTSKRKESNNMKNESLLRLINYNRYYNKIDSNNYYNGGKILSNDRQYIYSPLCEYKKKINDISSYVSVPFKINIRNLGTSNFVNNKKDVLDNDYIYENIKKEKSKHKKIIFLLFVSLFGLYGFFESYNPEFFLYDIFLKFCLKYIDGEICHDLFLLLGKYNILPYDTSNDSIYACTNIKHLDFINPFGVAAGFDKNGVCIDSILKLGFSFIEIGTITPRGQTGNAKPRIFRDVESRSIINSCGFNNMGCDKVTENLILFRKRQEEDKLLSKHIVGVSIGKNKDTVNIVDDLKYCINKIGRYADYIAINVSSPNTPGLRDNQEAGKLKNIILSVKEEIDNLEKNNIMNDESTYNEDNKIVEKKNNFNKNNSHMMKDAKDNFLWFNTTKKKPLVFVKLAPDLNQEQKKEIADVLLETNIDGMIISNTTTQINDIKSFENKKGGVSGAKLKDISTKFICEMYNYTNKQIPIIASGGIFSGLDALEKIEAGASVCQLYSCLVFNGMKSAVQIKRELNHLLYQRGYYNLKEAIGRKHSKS

[5] = inhibition of PAO1 biofilm formation – strain PAO1, LB-PBS medium, absorbance 600 nm, primary screen (AID 1176); note: test concentration not given here; conditions: P. aeruginosa PAO1 growth/biofilm, A600, 12 h; higher = more signal
[6] = growth modulation of vineyard yeast isolate – strain RM11-1a, OD600, basal, 24 h, primary screen (AID 1177);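 note: cultures grown under basal conditions with no added stressor; test concentration not given here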; conditions: S. cerevisiae RM11-1a growth, OD600, 24 h; higher = more signal, called active from +8 up or from −8 down
[7] = growth of efflux-deficient E. coli DRC39 – strain DRC39, OD650, 24 h, E. coli filamentation inducers, primary screen (AID 1178);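 note: growth measured as culture turbidity by optical density at 650 nm; test concentration not given here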; conditions: E. coli DRC39 acrAB, higher = more signal, called active from +8 up or from −8 down
[8] = growth of efflux-deficient E. coli DRC39 – strain DRC39, OD650, 48 h, E. coli filamentation inducers, primary screen (AID 1179);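 note: screen aims at cell division blockers that make cells filament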; conditions: E. coli DRC39 delta-acrAB growth, higher = more signal, called active from +8 up or from −8 down
[9] = viability profiling in RPMI8226 myeloma cells – cell-based, resazurin fluorescence, basal, 24 h, PK04 Diversity Set, profiling panel (AID 1180); conditions: higher = more signal;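 note: RPMI8826 multiple myeloma cell line at 5000 cells per well; test concentration not given here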
[10] = biological target: E3 ubiquitin-protein ligase XIAP (Homo sapiens) (UniProt P98170); experiment: small molecules binding XIAP protein – biophysical, small-molecule microarray, fluorescence 635 nm, primary screen (AID 1181); conditions: higher = more signal;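 note: score merges 667 nm emission and signal to noise over triplicate slides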
Sequence of E3 ubiquitin-protein ligase XIAP (Homo sapiens) (P98170 whole entry, looked up): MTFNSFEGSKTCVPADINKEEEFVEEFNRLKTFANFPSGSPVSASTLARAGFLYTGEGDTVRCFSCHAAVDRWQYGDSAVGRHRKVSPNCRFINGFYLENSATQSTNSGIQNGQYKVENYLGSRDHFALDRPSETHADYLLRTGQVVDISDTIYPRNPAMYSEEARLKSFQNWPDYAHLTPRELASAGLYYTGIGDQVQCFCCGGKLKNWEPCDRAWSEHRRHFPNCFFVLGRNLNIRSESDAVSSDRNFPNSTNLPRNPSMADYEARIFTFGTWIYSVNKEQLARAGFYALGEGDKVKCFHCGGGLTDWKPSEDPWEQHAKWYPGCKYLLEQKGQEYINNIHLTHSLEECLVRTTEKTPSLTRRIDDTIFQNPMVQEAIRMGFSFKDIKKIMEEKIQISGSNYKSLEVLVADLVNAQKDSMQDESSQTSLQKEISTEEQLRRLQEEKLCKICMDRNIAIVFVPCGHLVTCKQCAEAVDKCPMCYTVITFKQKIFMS

Compound	z-score [1]	z-score [2]	z-score [3]	composite z-score [4]	z-score [5]	z-score [6]	z-score [7]	z-score [8]	z-score [9]	composite z-score [10]
COCCOC(=O)N1C(=O)[C@@]2(c3cc(C#CC4=CCCCC4)ccc31)[C@H](C(=O)Nc1nc3ccccc3s1)[C@H]1C(=O)O[C@H](c3ccccc3)[C@H](c3ccccc3)N1[C@@H]2c1ccc(OCCO)cc1	0.366	1.05 (inactive)	0.295 (inactive)	0.0498 (inactive)	4.33 (inactive)	2.51 (inactive)	-1.26 (inactive)	-2.09 (inactive)	-0.0984	-0.106
COc1ccc([Si](C)(C)[C@H]2[C@H](CCn3cc([C@H](O)c4ccccc4)nn3)O[C@@]3(C(=O)N(Cc4cccc(N5CCOC5=O)c4)c4ccccc43)[C@@H]2C)cc1	-0.332	0.548 (inactive)	-1.59 (inactive)	-0.351 (inactive)	1.43 (inactive)	1.18 (inactive)	0.196 (inactive)	0.0133 (inactive)	-0.754	-0.117
CC(CO)N1C(=O)[C@@H]2C3C(=O)OCCC/C=C\[C@H]3OC23C=CCN(c2ccc4ccccc4c2)C(=O)[C@@H]13 (stereo not given in full)	-0.757	-0.55 (inactive)	-0.208 (inactive)	0.575 (inactive)	-0.456 (inactive)	0.179 (inactive)	0.162 (inactive)	0.703 (inactive)	-0.0216	-0.0989
COC(=O)[C@@]1(Cc2ccccc2)[C@H]2c3cc(C(=O)N4CCCC4)n(Cc4nc5ccccc5[nH]4)c3C[C@H]2CN1C(=O)c1ccccc1	-0.415	1.22 (inactive)	-1.66 (inactive)	0.374 (inactive)	0.687 (inactive)	0.759 (inactive)	-0.538 (inactive)	-1.1 (inactive)	-1.3	0.119
C=CCOC(=O)[C@H]1[C@@H]2C(=O)O[C@@H](c3ccccc3)[C@@H](c3ccccc3)N2[C@@H](c2ccc(OCCOC(=O)[C@@H]3C[C@@H]4C(=O)N[C@@H](CCCCN(C)C)C(=O)N4[C@@H]3c3ccc(O)cc3)cc2)[C@]12C(=O)Nc1ccc(I)cc12	-0.513	-1.17 (inactive)	-1.06 (inactive)	-1.71 (inactive)	1.26 (inactive)	1.65 (inactive)	-0.619 (inactive)	0.767 (inactive)	-1.18	-0.0749
COc1ccc([Si](C)(C)[C@H]2[C@H](CC(=O)N3Cc4ccccc4C[C@H]3CO)O[C@@]3(C(=O)N(Cc4ccc(N5CCC5=O)cc4)c4ccccc43)[C@@H]2C)cc1	0.194	-0.535 (inactive)	-1.56 (inactive)	-3.08 (inactive)	0.201 (inactive)	1.83 (inactive)	-0.0476 (inactive)	-0.421 (inactive)	-1.26	0.216
[N-]=[N+]=NCc1ccccc1[C@@H]1OC(c2ccc(OCCCO)cc2)=N[C@]1(CCS(=O)(=O)c1ccccc1)C(=O)NCCN1CCOCC1	-1.13	-0.276 (inactive)	-0.346 (inactive)	0.328 (inactive)	0.286 (inactive)	0.935 (inactive)	0.239 (inactive)	0.564 (inactive)	-0.185	0.703
COc1ccc(C(O)C2C=CC3C(=O)NC(=O)C3N2Nc2ccccn2)c2ccccc12 (stereo not given)	-1.07	-0.33 (inactive)	-0.782 (inactive)	0.977 (inactive)	1.26 (inactive)	0.75 (inactive)	-0.272 (inactive)	-0.571 (inactive)	-1.24	0.246
O=C(NCc1ccccc1)[C@@H]1c2ccccc2C(=O)N(CC23CC4CC(CC(C4)C2)C3)[C@H]1c1ccc(CO)cc1	-0.511	-0.092 (inactive)	-1.12 (inactive)	-0.139 (inactive)	-0.245 (inactive)	0.0739 (inactive)	-0.142 (inactive)	-0.179 (inactive)	-0.195	0.0623
CC1CC/C=C\[C@H]2OC34C=CCN(Cn5nnc6ccccc65)C(=O)[C@H]3N(C(CO)C(C)C)C(=O)[C@@H]4C2C(=O)O1 (stereo not given in full)	0.913	0.673 (inactive)	-1.29 (inactive)	-0.64 (inactive)	0.357 (inactive)	-0.271 (inactive)	0.465 (inactive)	0.275 (inactive)	0.0555	0.646
CN1C2C=C(CCCO)C(C3C(=O)N(C(N)=O)C(=O)C32)C1c1ccc(CN2CCCC2)cc1 (stereo not given)	-0.163	0.464 (inactive)	-0.508 (inactive)	-0.157 (inactive)	0.661 (inactive)	-0.56 (inactive)	0.359 (inactive)	0.259 (inactive)	-0.287	-0.0703
COC(=O)[C@@]1(Cc2ccc(OC)cc2)[C@H]2c3cc(C(=O)N(C)C)n(CCN4CNCC4=O)c3C[C@H]2CN1C(=O)c1ccccc1	0.642	0.124 (inactive)	0.622 (inactive)	-0.72 (inactive)	0.371 (inactive)	-0.188 (inactive)	0.479 (inactive)	-0.318 (inactive)	0.777	0.597
COCCOC(=O)N1C(=O)[C@@]2(c3cc(C#Cc4ccc(OC)cc4)ccc31)[C@H](C(N)=O)[C@H]1C(=O)O[C@H](c3ccccc3)[C@H](c3ccccc3)N1[C@@H]2c1ccccc1OCCO	-0.483	1.06 (inactive)	-2.17 (inactive)	0.361 (inactive)	2.94 (inactive)	1.5 (inactive)	-0.688 (inactive)	-0.469 (inactive)	-2.68	0.0748
NCCCCCNC(=O)[C@@H]1C[C@@H]2C(=O)NCC(=O)N2[C@@H]1c1ccc(O)cc1	0.0154	-0.54 (inactive)	0.236 (inactive)	-1.28 (inactive)	0.227 (inactive)	0.225 (inactive)	0.121 (inactive)	0.654 (inactive)	-0.9	0.348
[N-]=[N+]=NCc1ccccc1C[C@]1(C(=O)N2CCOCC2)N=C(c2ccc(OCCCO)cc2)O[C@H]1c1ccccc1N=[N+]=[N-]	0.168	-1.05 (inactive)	-1.21 (inactive)	0.152 (inactive)	-0.357 (inactive)	-0.405 (inactive)	1.14 (inactive)	0.957 (inactive)	-1.61	-0.113
CN(C)CCCNC(=O)[C@@]1(c2ccc([N+](=O)[O-])cc2)CC(=O)N(C2CCCCC2)[C@@H]1c1ccc(CO)cc1I	-6.5	-11.7 (active)	-9.1 (active)	-1.19 (inactive)	0.0714 (inactive)	0.344 (inactive)	0.725 (inactive)	-1.28 (inactive)	-6.61	0.125
C=CCC(OC(C)=O)[C@@H]1[C@@H](N(Cc2ccc(-c3cccc(C(F)(F)F)c3)o2)C(=O)Cc2ccc(F)cc2)c2cc(OCCCO)ccc2N1C(=O)Cc1ccc(OC)cc1 (stereo not given in full)	1.2	-0.546 (inactive)	1.51 (inactive)	-1.26 (inactive)	0.0186 (inactive)	-0.905 (inactive)	0.559 (inactive)	0.671 (inactive)	1.06	0.0181
COC(=O)[C@@]1(Cc2ccc(F)cc2)[C@@H]2[C@@H](CC(=O)[C@H]2CC(=O)C(=O)N(C)C)CN1C(=O)c1ccccc1	-2.11	1.52 (inactive)	-1.4 (inactive)	-0.363 (inactive)	0.784 (inactive)	0.438 (inactive)	-0.287 (inactive)	-0.13 (inactive)	-2.97	0.0253
C[C@@]1([C@@H](NC(=O)c2ccccc2)c2ccc(-c3ccccc3)cc2)C[C@H]1C1CCCCC1	-1.32	1.14 (inactive)	-1.93 (inactive)	-0.712 (inactive)	1.57 (inactive)	0.0656 (inactive)	-1.59 (inactive)	-1.17 (inactive)	-0.675	-0.117
O=C(NCC(F)(F)F)[C@@H]1c2ccccc2C(=O)N(C2CCCCC2)[C@H]1c1ccc(CO)cc1	-0.501	0.804 (inactive)	-0.435 (inactive)	0.843 (inactive)	-0.255 (inactive)	1.11 (inactive)	-0.0514 (inactive)	-0.335 (inactive)	0.538	0.056
O=C1OCC=C[C@H]2OC34C=CCN(c5ccc6ccccc6c5)C(=O)[C@H]3N(CCCCCCO)C(=O)[C@@H]4[C@@H]12 (stereo not given in full)	0.551	-0.7 (inactive)	0.645 (inactive)	-1.24 (inactive)	-0.717 (inactive)	-0.472 (inactive)	0.841 (inactive)	0.982 (inactive)	0.683	0.086
COC(=O)C(CC#Cc1ccc2c(c1)[C@]1(C(=O)N2)[C@H](c2ccc(O)cc2)N2[C@H](c3ccccc3)[C@H](c3ccccc3)OC(=O)[C@H]2[C@@H]1C(=O)Nc1nc2ccccc2s1)C(=O)OC	0.0384	-1.11 (inactive)	1.05 (inactive)	-5.21 (inactive)	1.27 (inactive)	-1.44 (inactive)	0.666 (inactive)	1.04 (inactive)	0.12	-0.313
CCCCN1CC=CC23O[C@@H]4/C=C\CCC(C)OC(=O)C4[C@H]2C(=O)N(CCCCCO)[C@@H]3C1=O (stereo not given in full)	0.389	0.0305 (inactive)	0.96 (inactive)	0.18 (inactive)	0.646 (inactive)	-0.0125 (inactive)	0.511 (inactive)	0.35 (inactive)	0.05	-0.0436
COc1ccc([Si](C)(C)[C@@H]2[C@@H](CCO)O[C@]3(C(=O)N(Cc4ccc(N5C(=O)COc6ccccc65)cc4)c4ccccc43)[C@H]2C)cc1	-1.59	1.54 (inactive)	-2.01 (inactive)	-0.0524 (inactive)	2.5 (inactive)	4.73 (inactive)	-0.238 (inactive)	-0.639 (inactive)	-3.64	-0.0559
